Screening results deposited in PubChem by several laboratories.
sPLA2-III inh – human group III sPLA2 inhibitors, primary screen, biochemical, QFRET, BODIPY PC-A2 liposome substrate. Group 3 secretory phospholipase A2 (Homo sapiens), Q9NZ20. QFRET BODIPY PC-A2 liposome hydrolysis, fluorescence. inhibition, % at 12.2 µM. 370,000 tested, 0.56% active;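 active means inhibition above mean plus 3 SD of compounds lying within the high and low control bounds, cut at about 19% in these data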;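 further: 0% = median of test compound wells and 100% = no enzyme DMSO wells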
Target sequence (Q9NZ20 whole entry, looked up): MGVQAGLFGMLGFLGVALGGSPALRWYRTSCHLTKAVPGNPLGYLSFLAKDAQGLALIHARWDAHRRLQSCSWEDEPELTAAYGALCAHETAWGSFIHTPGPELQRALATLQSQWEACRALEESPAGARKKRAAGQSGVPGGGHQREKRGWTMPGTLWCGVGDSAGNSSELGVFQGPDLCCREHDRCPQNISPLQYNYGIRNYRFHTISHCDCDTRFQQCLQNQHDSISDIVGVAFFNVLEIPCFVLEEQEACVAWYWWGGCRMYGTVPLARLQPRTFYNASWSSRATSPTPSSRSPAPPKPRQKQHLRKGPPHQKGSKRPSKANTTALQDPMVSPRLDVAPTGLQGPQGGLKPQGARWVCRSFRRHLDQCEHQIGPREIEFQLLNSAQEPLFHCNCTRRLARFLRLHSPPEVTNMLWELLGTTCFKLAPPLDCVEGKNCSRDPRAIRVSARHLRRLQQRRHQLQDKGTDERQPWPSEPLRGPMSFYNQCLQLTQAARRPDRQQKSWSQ
SKN-1 block – suppressors of acrylamide-induced Pgst-4::GFP reporter in worms, primary screen, SKN-1 inhibitor project, whole organism, uHTS, GFP/RFP fluorescence ratio, strain VP596. C. elegans VP596 Pgst-4::GFP/RFP ratio, 24 h. inhibition, % at 21.8 µM. 360,000 tested, 0.49% active. AID 624304, 2012;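 active means interference check ratio from 0.5 to 1.5 plus GFP to RFP signal ratio inhibition reaching or exceeding a fixed threshold, cut at about 30% in these data, passing the limit was not always enough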
Efflux pump mplx – inhibitors of Candida efflux pumps in yeast, primary screen, S. cerevisiae, Nile Red, multiplex | S. cerevisiae Candida pump triplex | inhibition, % at 10 µM | 330,000 tested, 0.44% active | AID 485275, 2010;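 active means plate passing quality check with inhibition over a set limit, or well fluorescence over plate mean plus 4 SD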;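 further: Nile Red retained in pooled yeast measured as flow cytometry median fluorescence; 0% = buffer negative control and 100% = Enniatin B positive control; higher means more Nile Red kept so more efflux inhibition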
SUMO Mot1 rescue – yeast Mot1-301 growth rescue at high temperature, primary screen, SUMOylation pathway inhibitor project, S. cerevisiae, ATP luminescence, 38.5C; S. cerevisiae Mot1-301 growth rescue; percent above DMSO median, 100 means doubled; growth rescue, % at 18.8 µM; 320,000 tested, 1% active; AID 2716, 2010;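 active means every valid replicate shows activation above 250% relative to neutral control wells; inactive means the rest, any valid replicate at or below 250%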;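 further: OY570 slx delta 5 strain wells were the positive control but not used for scaling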
Cmpd fluor yeast – flagged as fluorescent in efflux inhibitor counter-screen; shares compounds with Efflux pump mplx; S. cerevisiae AD/pABC3, compound fluorescence, flow cytometry; fluorescence ratio to DMSO, % at 10 µM; 1,700 tested, 4% active;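 active means fluorescence ratio to DMSO above its plate's cutoff, the plate mean ratio plus 5 SD, cut at about 210% in these data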;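 further: unstained yeast with no Nile Red so the signal is compound autofluorescence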
Mdr1 pump inh – inhibitors of Candida albicans Mdr1 efflux, confirmation, flow cytometry, singleplex, Cherry Pick1 set; inhibition, % at 10 µM; S. cerevisiae AD/CaMDR1, Nile Red efflux; AID 588518, 2011; shares compounds with Efflux pump mplx; 1,700 tested, 1% active; in the data active means inhibition above about 26%;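 further: 0% = DMSO vehicle and 100% = reference inhibitor; higher means more Nile Red retained so more efflux inhibition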
CaCdr2 efflux inh – inhibitors of Candida albicans Cdr2 efflux pump, confirmation, S. cerevisiae AD/CaCDR2, flow cytometry, cherry pick 1, singleplex. shares compounds with Efflux pump mplx. Nile Red retention. Nile Red retention ratio vs DMSO, % at 10 µM. 1,700 tested, 4% active; in the data active means Nile Red retention ratio vs DMSO above about 190%;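 further: higher ratio means more blocking of Cdr2 efflux of the dye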
Cdr1 pump inh – inhibitors of Candida albicans Cdr1 efflux pump, confirmation, S. cerevisiae AD/CaCDR1, flow cytometry, cherry pick 1, singleplex. shares compounds with Efflux pump mplx. Nile Red efflux. inhibition, % at 10 µM. 1,700 tested, 1% active;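 active means inhibition above the screen-wide mean plus twice its standard deviation, cut at about 32% in these data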
Numbers without * were called inactive; nt = not tested or not shown; + = active, no number. Rows were chosen to be rich in hits. Some 2.2% of all compounds tested hit in one or more screens of this group.

SMILES	sPLA2-III inh	SKN-1 block	Efflux pump mplx	SUMO Mot1 rescue	Cmpd fluor yeast	Mdr1 pump inh	CaCdr2 efflux inh	Cdr1 pump inh
COc1ccc2cc1Oc1ccc(cc1)C[C@H]1c3c(cc(OC)c4c3Oc3c(ccc5c3[C@H](C2)N(C)CC5)O4)CCN1C	nt	10	4.3*	-34	106	0	108	0
Cc1c(-c2ccccn2)c(=O)[nH]n1-c1ccc(F)cc1	-2	9	0	4	nt	nt	nt	nt
O=C(Nc1nnc(-c2ccc(F)cc2)s1)Nc1ccccc1F	-5	5	0.8*	2	102	0	108	0
COc1ccc(NC(=S)NC(=O)c2cccnc2)cc1	17	13	0	-9	nt	nt	nt	nt
O=C(Nc1ccccc1Cl)c1cc(S(=O)(=O)N2CCCCC2)ccc1N1CCOCC1	-8	-13	1.2*	-8	98	0	104	0
COc1cc([N+](=O)[O-])ccc1NC(=O)NN1CCN(C)CC1	-1	-9	5.3*	-4	84	0	93	0
COC(=O)C1CN(CCc2ccccc2)CCS(=O)(=O)N1Cc1ccc(Cl)cc1 (configuration not stated)	-8	nt	nt	nt	nt	nt	nt	nt
CCC(CC)c1nnc(NC(=O)c2ccc(S(=O)(=O)N3CCc4ccccc4C3)cc2)s1	15	8	0	4	nt	nt	nt	nt
CCOC(=O)N1CCN(C(=O)c2ccc(OCC)c(OCC)c2)CC1	8	12	0	-4	nt	nt	nt	nt
CCCCCCCCCC(=O)N/N=C(\C)c1cccnc1	-2	26	1.6*	56	88	0	104	0
CCOC(=O)c1ccccc1NC(=O)c1cn(-c2ccc(OC)cc2)c(=O)c2ccccc12	16	8	15*	4	94	0	101	0
COc1ccc(-n2c(SCC(=O)NCC3CCCO3)nnc2-c2ccncc2)cc1 (configuration not stated)	-4	nt	nt	nt	nt	nt	nt	nt
Cc1ccc(S(=O)(=O)N(C)C[C@H]2Oc3c(NC(=O)Nc4cccc5ccccc45)cccc3C(=O)N([C@@H](C)CO)C[C@@H]2C)cc1	-31	-2	1	nt	109	1	110	2
COc1cccc(NC(=O)C2(C)CCN2C(=O)Cc2ccc(C(C)C)cc2)c1 (configuration not stated)	-11	3	nt	nt	nt	nt	nt	nt
CCc1ccc(N2C(=O)C3NN=C(C(=O)OCc4ccccc4)C3C2=O)cc1 (configuration not stated)	8	7	0	4	nt	nt	nt	nt
CC(C(=O)Nc1ccccc1C(=O)N1CCOCC1)N(c1ccc(Cl)cc1)S(C)(=O)=O (configuration not stated)	-2	-8	0.7*	1	103	0	91	0
COC(=O)c1ccc(/C=C(\C#N)c2nc3ccccc3s2)cc1	-7	11	0	-2	102	0	120	0
NC(=NC(=O)c1ccc(OCC(F)(F)F)nc1)c1ccc(Cl)cc1	2	16	0	-37	nt	nt	nt	nt
O=C(NCc1cccc(C(F)(F)F)c1)c1ccc2sc(C3=C[C@@H](O)[C@@H](O)[C@@H](CO)O3)nc2c1	nt	22	nt	nt	nt	nt	nt	nt
COc1cc2c(cc1OC)C(=O)N1[C@H]3c4cc(C)ccc4OC[C@@H]3[C@H](c3ccccc3)[C@]1(C)C(=O)N2	-12	20	0	175	117	1	121	1
Cc1ccc(Cl)cc1N1CCN(c2cccc[n+]2C)CC1	11	-2	2.2*	20	95	0	92	0
O=[N+]([O-])c1ccc(-c2c(-c3ccccc3)ncc3cc(F)ccc23)cc1	2	15	0	-12	nt	nt	nt	nt
O=C(COC(=O)/C=C/c1cccc(C(F)(F)F)c1)Nc1ccc(Cl)cn1	2	11	0.6*	14	102	0	92	0
COc1cc(SC)ccc1C(=O)NNC(=O)c1cc(C)oc1C	4	0	0	-16	nt	nt	nt	nt
CCCOP(=O)(c1ccc(N(C)C)cc1)C(Nc1ccccc1)c1ccc(N(C)C)cc1 (configuration not stated)	13	-3	2.6*	-17	112	0	121	0
SMILES	sPLA2-III inh	SKN-1 block	Efflux pump mplx	SUMO Mot1 rescue	Cmpd fluor yeast	Mdr1 pump inh	CaCdr2 efflux inh	Cdr1 pump inh
O=C(NCc1ccc(F)cc1)c1noc2c1CCCC2	nt	24	0.9*	5	83	0	95	0
N#C/C(=C/c1ccc(-c2ccc(S(N)(=O)=O)cc2)o1)C(=O)Nc1ccccc1	-10	15	9.7*	8	98	0	91	0
Cc1nn(-c2ccc([N+](=O)[O-])cc2)c2c1C(c1cccc(Br)c1)N1C(=N2)C(=O)Nc2ccccc21 (configuration not stated)	5	2	1	-35	109	0	103	0
Fc1ccccc1Cn1ccc2ccc(-c3ccc4ccn(Cc5ccccc5)c4c3)cc21	3	nt	nt	nt	nt	nt	nt	nt
CCCN(CCC)CCNS(=O)(=O)c1ccc2c(c1)CCN2C(=O)C1CCC1	-3	4	0	1	107	0	100	0
O=C(O)CCCN1C(=O)/C(=C/c2ccc(-c3nc4ccccc4s3)o2)SC1=S	0	33	1	7	220*	0	+	0
Cc1ccsc1C1CC(=O)Nc2ccccc2S1 (configuration not stated)	-6	4	0	-1	94	0	102	0
CC(C)NC(=O)N(C)C[C@H]1Oc2c(NC(=O)Nc3ccc4c(c3)OCO4)cccc2C(=O)N([C@H](C)CO)C[C@@H]1C	7	-12	0	nt	99	0	101	0
COc1cccc(C(=O)COc2ccc3c(C)c(Cc4ccccc4)c(=O)oc3c2)c1	9	9	7.5*	-7	103	0	96	0
CC1CCCN(CCCNS(=O)(=O)c2ccc3c(c2)CCN3C(=O)C2CC2)C1 (configuration not stated)	2	-12	1.4*	107	115	0	110	0
O=[N+]([O-])c1cc(/C=N\Nc2ccccn2)ccc1Cl	-1	-1	0.9*	-3	108	0	197*	0
O=C(CCc1c[nH]c2ccccc12)Nc1ccc(Nc2ccccc2)cc1	-54	nt	nt	nt	nt	nt	nt	nt
